Results on 15 molecules are retold here after PubChem BioAssay (EPA / NIEHS).

In assay [1] the target is human Norepinephrine Transporter (NET), SLC6A2 (gene 6530) (UniProt P23975). Briefly: NVS_TR_hNET: NovaScreen (NVS) Transporter Assay for human Norepinephrine Transporter (NET) (AID 2283377; active = hit-call score of the fitted dose curve at least 0.9, where 1 is the maximum;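 also: cell-free membrane protein extracted from CHO cells expressing human NET; displacement of radioligand from human NET seen as loss of scintillation signal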). In short, it runs like this:
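Single-concentration duplicate screen at 25 uM, then concentration-response for actives; displacement of specific radioligand from human NET in CHO membrane extracts, filter-based scintillation detection at 1 h relative to DMSO.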

Assay [2] is described as follows: STM_H9_NormalizedViability: Cytotoxicity Assessment at 120 hours in the Stemina devTOX quickPredict H9 human embryonic stem cell (hESC)-based Assay (AID 2283784; active = hit-call score of the fitted dose curve at least 0.9, where 1 is the maximum). In short, it runs like this:
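Viability of the cell layer was taken from live-cell protease cleavage of a fluorogenic substrate after compound exposure of undifferentiated H9 stem cells, with replenishment each 24h. Fluorescence was normalized to vehicle (0.1% DMSO).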

A short description of assay [3]: UKN5_HCS_SBAD2_cell_viability: Viability Assessment in the University of Konstanz (UKN) Leist Lab Neurite Outgrowth Assay in human iPSC-derived immature Dorsal Root Ganglia Neurons (UKN5) (AID 2284056). The essentials:
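iPSC-derived immature peripheral neurons (SBAD2) seeded on Matrigel with CHIR99021, SU5402 and DAPT, dosed 1 h later for 24 h. Viability from Hoechst H-33342 and calcein-AM live staining, high-content imaging; bidirectional fit versus DMSO.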

A short description of assay [4]: UKN5_HCS_SBAD2_neurite_outgrowth: University of Konstanz (UKN) Leist Lab Neurite Outgrowth Assay in human iPSC-derived immature Dorsal Root Ganglia Neurons (UKN5) (AID 2284070). As to conditions: actives raise or lower the signal. The essentials:
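Thaw, seed on Matrigel (100.000 cells/cm2), dose 1 h later; at 23 h live-stain with H-33342 and calcein-AM for 60 min; image at 24 h. Neurite area fitted bidirectionally vs DMSO.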

Assay [5] is described as follows: UKN2_HCS_IMR90_neural_migration: University of Konstanz (UKN) Leist Lab Neural Crest Cell Migration Assay in human induced IMR90 Pluripotent Stem Cells (UKN2) (AID 2284204). As to conditions: actives raise or lower the signal. The essentials:
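High-content imaging of calcein-AM and Hoechst stained cells quantifies migration into a stopper-defined gap after 24 h compound exposure. Neural crest cells from IMR90 iPSC migrated 24 h in EGF/FGF N2-S medium before dosing; DMSO baseline.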

Assay [6] is described as follows: UKN4_HCS_LUHMES_neurite_outgrowth: University of Konstanz (UKN) Leist Lab Neurite Outgrowth Assay in human LUHMES cells (UKN4) (AID 2284206). As to conditions: actives raise or lower the signal. In short, it runs like this:
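Human LUHMES cells were differentiated for two days, replated and treated with chemicals for 24 h. Neurite outgrowth was quantified as calcein-stained neurite area by HCS imaging, fitted bidirectionally relative to DMSO.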

Assay [7] is described as follows: UKN4_HCS_LUHMES_cell_viability: Viability Assessment in the University of Konstanz (UKN) Leist Lab Neurite Outgrowth Assay in human LUHMES cells (UKN4) (AID 2284232). The essentials: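 Cells switched to differentiation medium at day 0, replated on day 2 in medium lacking cAMP and GDNF, and compound-treated once attached. Live staining began 23.5 h later, imaging followed at 24 h.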

The nature of assay [8]: UKN2_HCS_IMR90_cell_viability: Viability Assessment in the University of Konstanz (UKN) Leist Lab Neural Crest Cell Migration Assay in human induced IMR90 Pluripotent Stem Cells (UKN2) (AID 2284233).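 Also: cells exposed to compound for 24 h after a 24 h migration phase.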 The essentials:
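After calcein-AM/Hoechst staining, viability is quantified by high-content fluorescence imaging, relative to DMSO, in iPSC (IMR90)-derived neural crest cells. Exposure lasts 24 h, starting after a 24 h migration period on PLO/laminin/fibronectin coating.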

Assay [9] addresses human Ephrin type-A Receptor 1 (EphA1), EPHA1 (gene 2041) (UniProt P21709). Briefly: NVS_ENZ_hEphA1: NovaScreen (NVS) Enzymatic Assay for human Ephrin type-A Receptor 1 (EphA1) (AID 2283158; active = hit-call score of the fitted dose curve at least 0.9, where 1 is the maximum;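 also: activity is signal loss versus DMSO meaning EphA1 kinase inhibition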). In short, it runs like this:
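Chemicals first tested in duplicate at 25 uM against recombinant EphA1 with a fluorescent substrate; those passing threshold went to singleton dose-response topping at 50 uM. Activity read 1 h later as mobility-shift fluorescence, loss of signal relative to DMSO.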

Assay [10] concerns the target human Phosphodiesterase 10 (PDE10), PDE10A (gene 10846) (UniProt Q9Y233). Briefly: NVS_ENZ_hPDE10: NovaScreen (NVS) Enzymatic Assay for human Phosphodiesterase 10 (PDE10) (AID 2283195; active = hit-call score of the fitted dose curve at least 0.9, where 1 is the maximum). In short, it runs like this:
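Fluorescence readout after mobility-shift separation of substrate and product, 1 h reaction with recombinant human enzyme. Single-concentration duplicates at 25 uM, then concentration-response up to 50 uM for chemicals reaching threshold; DMSO baseline.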

Assay [11] addresses sheep Cyclooxygenase-1 (Cox1), PTGS1 (gene 443551) (UniProt P05979). Briefly: NVS_ENZ_oCOX1: NovaScreen (NVS) Enzymatic Assay for sheep Cyclooxygenase-1 (Cox1) (AID 2283239; active = hit-call score of the fitted dose curve at least 0.9, where 1 is the maximum;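 also: actives reduce cyclooxygenase activity so potencies are for inhibitors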). The essentials:
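Absorbance read-out of cyclooxygenase activity in a cell-free preparation from sheep seminal vesicles, taken 0.66 hour after dosing. Initial testing was in duplicate at 25 uM, and confirmatory testing was run in concentration series.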

Read-out in assay [12]: Vascular cell adhesion molecule 1 (VCAM1), VCAM1 (gene 7412)
Briefly: BSK_BF4T_VCAM1: BioMAP Diversity Plus: BF4T Assay for Vascular cell adhesion molecule 1 (VCAM1) Biomarker Activity (AID 2284249). As to conditions: primary human bronchial epithelial cells with fibroblasts. In short, it runs like this:
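Cell-surface VCAM-1 quantified by ELISA after 24 h chemical exposure of human bronchial epithelial/dermal fibroblast co-cultures, with SRB staining in parallel wells for cytotoxicity; DMSO baseline, positive-direction fitting.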

Read-out in assay [13]: Interleukin-8 (IL8), CXCL8 (gene 3576)
Briefly: BSK_BF4T_IL8: BioMAP Diversity Plus: BF4T Assay for Interleukin-8 (IL8) Biomarker Activity (AID 2284263). As to conditions: primary human bronchial epithelial cells with fibroblasts. The essentials:
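Human bronchial epithelial cells with dermal fibroblasts co-culture; IL-8 measured by ELISA 24 hours after dosing, fitted vs DMSO. Cytotoxicity tracked in parallel cultures by SRB total-protein staining.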

Read-out in assay [14]: Interleukin-8 (IL8), CXCL8 (gene 3576)
Briefly: BSK_IMphg_IL8: BioMAP Diversity Plus: IMphg Assay for Interleukin-8 (IL8) Biomarker Activity (AID 2284277). As to conditions: primary human endothelial cells with macrophages. In short, it runs like this: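 IL-8 levels were measured by ELISA 24 h after dosing in primary human venular endothelial cell–macrophage cultures, referenced to DMSO; parallel SRB staining monitored overt cytotoxicity.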

Read-out in assay [15]: Interleukin-1 alpha (IL1a), IL1A (gene 3552)
Briefly: BSK_IMphg_IL1a: BioMAP Diversity Plus: IMphg Assay for Interleukin-1 alpha (IL1a) Biomarker Activity (AID 2284290). As to conditions: primary human endothelial cells with macrophages. In short, it runs like this:
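IL-1α is quantified by ELISA at 24 h in the endothelial/macrophage IMphg co-culture, with gain of signal fitted relative to DMSO. Parallel SRB total-protein staining flags overt toxicity.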

The target of assay [16] is Retinoic acid receptor alpha (Homo sapiens) (UniProt P10276). Briefly: ATG_DR5_RAR_CIS: Attagene CIS-FACTORIAL HepG2 Assay for human Retinoic Acid Receptor Alpha (RARE), DR5 submotif (AID 2282934). As to conditions: HepG2 Attagene cis-factorial RARE DR5 reporter, mRNA; actives raise or lower the signal. In short, it runs like this:
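Reporter transcripts from a DR5-regulated unit, measured via RT-PCR plus capillary electrophoresis, reflect endogenous RAR activity in transiently transfected human HepG2 liver cells. Exposure lasted 24 h; gain or loss of signal scored against DMSO.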

In assay [17] the target is human Peripheral-type Benzodiazepine Receptor (PBR), TSPO (gene 706) (UniProt P30536). Briefly: NVS_MP_hPBR: NovaScreen (NVS) Membrane Protein Assay for human Peripheral-type Benzodiazepine Receptor (PBR) (AID 2283331; active = hit-call score of the fitted dose curve at least 0.9, where 1 is the maximum;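 also: hits reduce radioligand binding relative to DMSO baseline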). The essentials:
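Cell-free binding to human colonic membrane preparations measured by filter-based scintillation counting after 1 h. Compounds first run at 25 uM in duplicate, then concentration series for actives; signal loss against DMSO baseline.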

A short description of assay [18]: TOX21_PR_LUC_Followup_Agonist_viability: Viability Assessment in the Tox21 HEK293 Progesterone Receptor (PR) Agonism Luciferase Follow-Up Assay (AID 2283941; active = hit-call score of the fitted dose curve at least 0.9, where 1 is the maximum;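 also: compound exposure 16 h at 37 °C; loss of signal means cytotoxicity so actives lower viability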). The essentials: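 Multiplexed viability endpoint of the PR agonist luciferase follow-up: HEK293-PR-A-luc cells treated 16 h at 37C, with viability scored as decrease in CellTiter-Glo ATP signal.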
The target of another assay is THRA (gene 7067) (UniProt P10827). Briefly: TOX21_TRA_COA_Antagonist_Followup_ratio: Tox21 Thyroid Hormone Receptor alpha Antagonism through Coactivator Recruitment Follow-Up Assay, Ratio (AID 2283953; active = hit-call score of the fitted dose curve at least 0.9, where 1 is the maximum). The essentials: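 GST-TRα LBD 2.5 nM, BSA 0.10%, + cpd; then FITC-SRC-2 peptide 200 nM + Tb-anti-GST Ab 2 nM. TR-FRET ratio 520/495 nm. Norm: DMSO = 0%, T3 = 100%.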

Assay [19] is described as follows: CCTE_Shafer_MEA_dev_firing_rate_mean: CCTE's Neural Network Formation Assay for Mean Firing Rate, Shafer Lab (AID 2284031).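 Also: curve fitted for loss of firing so AC50 reflects decreased mean firing rate.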 In short, it runs like this:
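Steps: seed rat cortical cells (1.5 x 10^5/well) with laminin on PEI-coated MEA; dose day 0; record DIV 5/7/9/12, full media and compound exchange after DIV 5 and 9 recordings; compute well-mean firing rate AUC.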

A word on the AC50: it is the midpoint of the concentration-response curve, whichever way the signal moves.

Inconclusive results are not listed. The source holds several records for some structures; these can differ, active in one and inactive in another. The source made the active and inactive calls. The calls were made as follows, unless noted: active = hit-call score of the fitted dose curve at least 0.9, where 1 is the maximum; inactive = score below 0.9.

Chain of human Norepinephrine Transporter (NET), SLC6A2 (gene 6530) (P23975 whole entry, looked up): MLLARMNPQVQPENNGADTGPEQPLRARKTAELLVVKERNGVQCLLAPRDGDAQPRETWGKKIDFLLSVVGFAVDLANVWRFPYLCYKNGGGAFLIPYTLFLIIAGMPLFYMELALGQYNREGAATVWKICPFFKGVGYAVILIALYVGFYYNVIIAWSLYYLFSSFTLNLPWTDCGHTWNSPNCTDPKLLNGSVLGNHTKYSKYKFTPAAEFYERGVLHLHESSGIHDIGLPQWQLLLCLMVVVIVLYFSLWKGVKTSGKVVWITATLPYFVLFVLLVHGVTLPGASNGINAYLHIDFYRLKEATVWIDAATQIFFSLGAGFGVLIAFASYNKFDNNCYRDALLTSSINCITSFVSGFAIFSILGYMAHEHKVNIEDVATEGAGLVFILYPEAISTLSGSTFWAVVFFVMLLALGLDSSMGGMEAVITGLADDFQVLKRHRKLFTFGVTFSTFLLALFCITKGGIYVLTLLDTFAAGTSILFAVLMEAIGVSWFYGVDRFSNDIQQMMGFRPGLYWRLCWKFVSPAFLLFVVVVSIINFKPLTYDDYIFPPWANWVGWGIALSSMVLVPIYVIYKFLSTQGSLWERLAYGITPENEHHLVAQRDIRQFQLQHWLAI
Chain of sheep Cyclooxygenase-1 (Cox1), PTGS1 (gene 443551) (P05979 whole entry, looked up): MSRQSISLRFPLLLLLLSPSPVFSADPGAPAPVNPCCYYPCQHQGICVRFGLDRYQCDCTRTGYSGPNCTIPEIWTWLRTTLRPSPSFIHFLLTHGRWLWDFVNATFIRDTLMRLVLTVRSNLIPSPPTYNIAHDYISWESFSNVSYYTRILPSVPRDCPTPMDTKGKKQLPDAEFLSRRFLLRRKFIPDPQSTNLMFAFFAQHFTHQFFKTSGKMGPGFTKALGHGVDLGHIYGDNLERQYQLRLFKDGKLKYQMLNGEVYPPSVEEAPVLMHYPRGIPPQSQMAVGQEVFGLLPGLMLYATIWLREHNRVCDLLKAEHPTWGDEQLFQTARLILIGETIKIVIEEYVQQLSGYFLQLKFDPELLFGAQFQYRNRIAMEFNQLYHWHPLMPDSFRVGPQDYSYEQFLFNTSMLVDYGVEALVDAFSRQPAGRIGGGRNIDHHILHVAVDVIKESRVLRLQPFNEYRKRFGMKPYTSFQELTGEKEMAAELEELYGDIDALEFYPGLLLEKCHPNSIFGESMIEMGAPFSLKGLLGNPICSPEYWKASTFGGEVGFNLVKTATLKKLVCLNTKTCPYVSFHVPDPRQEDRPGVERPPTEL
Chain of human Ephrin type-A Receptor 1 (EphA1), EPHA1 (gene 2041) (P21709 whole entry, looked up): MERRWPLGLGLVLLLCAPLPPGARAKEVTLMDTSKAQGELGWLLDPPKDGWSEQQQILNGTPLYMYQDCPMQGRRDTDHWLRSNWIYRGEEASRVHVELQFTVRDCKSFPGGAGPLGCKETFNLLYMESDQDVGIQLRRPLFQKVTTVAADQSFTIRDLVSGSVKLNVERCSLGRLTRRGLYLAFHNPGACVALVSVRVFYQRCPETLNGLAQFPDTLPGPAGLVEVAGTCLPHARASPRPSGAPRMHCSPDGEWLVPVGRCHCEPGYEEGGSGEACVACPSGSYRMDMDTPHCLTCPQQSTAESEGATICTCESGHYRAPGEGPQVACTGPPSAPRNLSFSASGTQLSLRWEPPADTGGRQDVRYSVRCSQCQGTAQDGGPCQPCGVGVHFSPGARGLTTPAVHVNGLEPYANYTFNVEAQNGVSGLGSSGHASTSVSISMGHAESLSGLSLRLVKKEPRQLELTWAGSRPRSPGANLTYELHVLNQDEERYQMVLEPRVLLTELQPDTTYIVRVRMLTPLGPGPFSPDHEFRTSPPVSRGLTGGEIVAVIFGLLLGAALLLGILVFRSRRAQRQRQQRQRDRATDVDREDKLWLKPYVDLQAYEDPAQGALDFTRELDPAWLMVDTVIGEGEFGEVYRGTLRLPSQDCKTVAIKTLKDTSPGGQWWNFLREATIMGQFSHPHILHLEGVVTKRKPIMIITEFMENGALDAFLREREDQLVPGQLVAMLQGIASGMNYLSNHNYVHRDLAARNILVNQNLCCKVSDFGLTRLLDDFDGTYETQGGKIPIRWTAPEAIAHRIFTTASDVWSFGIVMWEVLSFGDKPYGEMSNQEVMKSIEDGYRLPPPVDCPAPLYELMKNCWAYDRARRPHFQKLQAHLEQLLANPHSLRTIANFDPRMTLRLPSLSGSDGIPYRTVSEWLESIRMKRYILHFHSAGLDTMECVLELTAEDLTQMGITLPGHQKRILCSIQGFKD
Chain of Retinoic acid receptor alpha (Homo sapiens) (P10276 whole entry, looked up): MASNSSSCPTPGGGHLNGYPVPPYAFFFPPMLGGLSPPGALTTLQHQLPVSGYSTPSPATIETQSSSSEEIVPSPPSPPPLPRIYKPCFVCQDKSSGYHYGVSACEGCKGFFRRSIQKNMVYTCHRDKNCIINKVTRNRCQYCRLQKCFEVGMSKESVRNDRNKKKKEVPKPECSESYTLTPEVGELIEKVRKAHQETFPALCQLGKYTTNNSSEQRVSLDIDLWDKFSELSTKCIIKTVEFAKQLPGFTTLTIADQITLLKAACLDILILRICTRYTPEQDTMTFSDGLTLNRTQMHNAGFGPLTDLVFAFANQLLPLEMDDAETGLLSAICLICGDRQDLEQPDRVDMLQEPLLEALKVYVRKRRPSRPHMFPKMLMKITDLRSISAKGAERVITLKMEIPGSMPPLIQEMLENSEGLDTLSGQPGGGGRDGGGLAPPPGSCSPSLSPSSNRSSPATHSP
Chain of human Phosphodiesterase 10 (PDE10), PDE10A (gene 10846) (Q9Y233 whole entry, looked up): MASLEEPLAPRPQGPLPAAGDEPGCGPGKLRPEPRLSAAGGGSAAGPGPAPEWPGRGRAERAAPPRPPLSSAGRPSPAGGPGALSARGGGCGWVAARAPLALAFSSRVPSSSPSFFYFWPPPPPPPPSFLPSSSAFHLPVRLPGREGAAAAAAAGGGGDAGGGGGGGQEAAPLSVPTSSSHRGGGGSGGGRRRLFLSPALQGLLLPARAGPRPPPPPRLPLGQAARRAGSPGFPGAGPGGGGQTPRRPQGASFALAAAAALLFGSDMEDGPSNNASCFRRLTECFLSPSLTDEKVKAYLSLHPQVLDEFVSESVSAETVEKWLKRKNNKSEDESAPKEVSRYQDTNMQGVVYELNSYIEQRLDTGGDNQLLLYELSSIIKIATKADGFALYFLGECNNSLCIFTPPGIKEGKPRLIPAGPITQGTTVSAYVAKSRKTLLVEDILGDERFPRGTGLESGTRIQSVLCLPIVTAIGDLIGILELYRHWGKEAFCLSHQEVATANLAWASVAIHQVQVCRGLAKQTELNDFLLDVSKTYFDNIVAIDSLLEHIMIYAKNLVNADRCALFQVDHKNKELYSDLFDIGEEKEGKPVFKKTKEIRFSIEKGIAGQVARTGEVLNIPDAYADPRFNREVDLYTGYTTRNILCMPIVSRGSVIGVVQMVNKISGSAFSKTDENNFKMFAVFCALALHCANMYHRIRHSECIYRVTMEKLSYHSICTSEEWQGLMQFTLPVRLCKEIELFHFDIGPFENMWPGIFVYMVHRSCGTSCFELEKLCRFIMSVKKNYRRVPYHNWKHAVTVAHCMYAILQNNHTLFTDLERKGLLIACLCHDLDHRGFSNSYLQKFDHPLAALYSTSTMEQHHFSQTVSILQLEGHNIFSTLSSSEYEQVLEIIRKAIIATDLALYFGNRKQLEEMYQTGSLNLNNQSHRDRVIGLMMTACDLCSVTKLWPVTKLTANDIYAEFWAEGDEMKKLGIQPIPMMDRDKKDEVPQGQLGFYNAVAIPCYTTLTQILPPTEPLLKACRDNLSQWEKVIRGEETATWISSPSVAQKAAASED
Chain of human Peripheral-type Benzodiazepine Receptor (PBR), TSPO (gene 706) (P30536 whole entry, looked up): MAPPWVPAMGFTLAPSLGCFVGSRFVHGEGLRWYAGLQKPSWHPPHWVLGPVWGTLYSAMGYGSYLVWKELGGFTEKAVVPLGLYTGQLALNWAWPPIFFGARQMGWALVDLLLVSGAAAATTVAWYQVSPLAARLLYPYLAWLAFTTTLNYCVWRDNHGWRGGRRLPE
Chain of THRA (gene 7067) (P10827 whole entry, looked up, the tested form may be a part): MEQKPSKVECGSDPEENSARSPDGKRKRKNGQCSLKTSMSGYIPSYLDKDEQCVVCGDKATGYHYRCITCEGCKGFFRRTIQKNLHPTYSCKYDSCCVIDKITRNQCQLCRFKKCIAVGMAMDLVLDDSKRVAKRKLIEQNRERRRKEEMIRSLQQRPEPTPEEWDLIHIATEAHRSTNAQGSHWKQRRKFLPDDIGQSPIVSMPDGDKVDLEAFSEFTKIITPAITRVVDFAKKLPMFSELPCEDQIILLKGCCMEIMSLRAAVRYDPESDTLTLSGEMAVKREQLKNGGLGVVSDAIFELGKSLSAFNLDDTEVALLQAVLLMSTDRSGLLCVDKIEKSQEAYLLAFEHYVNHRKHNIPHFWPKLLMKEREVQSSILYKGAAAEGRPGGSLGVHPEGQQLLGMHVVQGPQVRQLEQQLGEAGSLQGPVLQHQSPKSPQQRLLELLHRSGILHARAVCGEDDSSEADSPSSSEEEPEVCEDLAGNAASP

Turning to `Oc1cccc2ccccc12`, the AC50 in [1] was 21 µM (active); in [6], 26.3 µM (active). The result in assay [2], in [3], in assay [4], in assay [5], in assay [7] and in [8] was inactive.

As for `N#CCN(CC#N)CCN(CC#N)CC#N`, the molecule was classed as inactive in assay [9] and in assay [11]. Further, the AC50 in assay [10] is 12.1 µM (active).

With `OC(C(F)(F)F)(C(F)(F)F)C(O)(C(F)(F)F)C(F)(F)F`, the AC50 in [12] is 18.9 µM (active); in [13] it was 0.218 µM (active); in [14], 5.86 µM (active); in assay [15], 7.66 µM (active). In addition, the outcome in [12], in assay [13], in assay [14] and in assay [15] was inactive.

With `C[N+](C)(C)CC(=O)[O-]`, the molecule was called inactive in assay [9], in assay [10] and in assay [11].

On to `Oc1ccc(Oc2ccccc2)cc1`, for which the molecule was classed as inactive in assay [16].

In the case of `COc1ccc2ccccc2c1`, the AC50 in assay [1] is 25 µM (active).

On to `O=C(C1CCCCC1)N1CC(=O)N2CCc3ccccc3C2C1` (stereo not given), for which, in assay [16], the call was inactive.

Regarding `CC(=[OH+])/C=C(/C)[O-].CC(=[OH+])/C=C(/C)[O-].CC(=[OH+])/C=C(/C)[O-].[Al]`, the result in [17] was inactive.

For the molecule `CC[N+](CC)(CC(=O)Nc1c(C)cccc1C)Cc1ccccc1` (tested in a mixture with another compound), in assay [17], the AC50 is 4.38 µM (active). In addition, the outcome in [2] was inactive.

For the molecule `CC(O)(c1ccc(Cl)cc1)c1ccc(Cl)cc1`, in assay [18], the outcome was inactive.

As for `O=[Se](O)O`, the AC50 with THRA (gene 7067) was 34.4 µM (active).

On to `COc1ccc2cc3[n+](cc2c1OC)CCc1cc2c(cc1-3)OCO2`, for which the AC50 in assay [19] is 0.106 µM (active).

With `CNCCC(Oc1ccc(C(F)(F)F)cc1)c1ccccc1` (stereo not given), the AC50 was 1.87 µM (active) in assay [19]; 18.8 µM (active) in assay [3]; 12.7 µM (active) in assay [4]; 15 µM (active) in [5]; 7.3 µM (active) in assay [6]; 18.6 µM (active) in assay [7]. The AC50 in assay [8] was 24.8 µM (active).

As to `CO[C@H]1C[C@@H]2CC[C@@H](C)[C@@](O)(O2)C(=O)C(=O)N2CCCC[C@H]2C(=O)O[C@H]([C@H](C)C[C@@H]2CC[C@@H](O)[C@H](OC)C2)CC(=O)[C@H](C)/C=C(\C)[C@@H](O)[C@@H](OC)C(=O)[C@H](C)C[C@H](C)\C=C/C=C/C=C/1C`, in the assay with THRA (gene 7067), the result was inactive.

In the case of `CC(COc1ccccc1)N(CCCl)Cc1ccccc1` (stereo not given), the molecule was classed as inactive in assay [18].
